Screens deposited in PubChem by National Center for Advancing Translational Sciences (NCATS).
Hits are enriched below; roughly 2.3% of the tested compounds scored in any of these assays.
HttQ103 aggreg = reduces HttQ103-GFP aggregates in PC12 cells. Potency, µM (series often up to 46.1 µM), for the others: at the top dose activity change, negative = inhibition, hits mostly inhibitors. AID 1688. actives 1.1% (n = 220,000). PC12 HttQ103-GFP aggregates, Acumen cytometry, 40 h; note: potency is the fitted concentration of half-maximal effect; % is set by controls: 0 for no effect and ±100 for the full control effect; nearly all actives have a fitted effect of over 60% in size
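Using laser scanning cytometry, GFP-positive aggregates were counted after lysis of PC12 cells induced with 100 nM tebufenozide to express HTT exon 1 Q103–GFP. Compounds were tested in titration.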
HTT cytoprotect = cytoprotection in Huntington HTT-Q103 PC12 cell model | actives 0.14% (n = 230,000) | AID 1471 | Potency, µM (highest dose often 56.4 µM), inactives show cytoprotection (ATP increase), usual class: activators | PC12 HTT-Q103 induced, cytoprotection, ATP luminescence, 40 h; note: potency is the fitted concentration of half-maximal effect; % of control where 0% means no effect; nearly all actives have a fitted effect of over 45% in size
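Readout: ATPlite luminescence (ATP level). Model: stable PC12, inducible Htt exon1 Q103-GFP. Inducer: tebufenozide, 100 nM final. Compounds: dose series. No G418 in medium.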
GoLoco inh red = inhibitors of human Gai1-RGS12 GoLoco interaction (red fluorophore); P63096; Gai1:RGS12 GoLoco peptide FP, rhodamine, 10 min; Potency, µM (series often up to 61.6 µM), without a hit: at the highest dose activity, negative = inhibition, actives largely listed as inhibitors; actives 0.44% (n = 230,000); active = well fitted inhibition curve with a large enough effect, not every such curve was filed as active; inactive = no such curve, though single readings can be large or run the other way; note: potency is the fitted concentration of half-maximal effect; % is set by controls: 0 for no effect and ±100 for the full control effect; nearly all actives have a fitted effect of over 30% in size
Target sequence (P63096 whole entry, looked up): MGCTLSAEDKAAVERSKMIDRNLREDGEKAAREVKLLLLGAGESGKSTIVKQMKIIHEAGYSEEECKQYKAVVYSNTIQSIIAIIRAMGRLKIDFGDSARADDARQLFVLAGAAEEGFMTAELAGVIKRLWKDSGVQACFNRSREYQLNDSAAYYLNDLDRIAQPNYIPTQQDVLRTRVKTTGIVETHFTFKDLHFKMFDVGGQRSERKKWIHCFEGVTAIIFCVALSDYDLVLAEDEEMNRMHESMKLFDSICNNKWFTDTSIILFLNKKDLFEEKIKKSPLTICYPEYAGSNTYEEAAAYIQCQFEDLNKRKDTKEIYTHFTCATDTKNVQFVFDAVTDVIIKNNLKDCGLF
JMJD2E inh = blocks human JMJD2E demethylase activity | JMJD2E catalytic domain, FDH-coupled NADH fluorescence (FDH is formaldehyde dehydrogenase) | Potency, µM (doses to about 57.1 µM), without a hit: at the top dose activity change, negative = inhibition, most hits filed as inhibitors | actives 1.6% (n = 230,000) | AID 2147; active = well fitted inhibition curve with a large enough effect, not every such curve was filed as active; inconclusive = small, poorly fitted or top-dose-only effect, or another doubt; inactive = no such curve, though single readings can be large or run the other way;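 note: potency is the fitted concentration of half-maximal effect; 0% = wells with enzyme and -100% = buffer wells without enzyme; nearly all actives have a fitted effect of over 50% in size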
VDR inh = inhibitors of human vitamin D receptor | actives 0.93% (n = 400,000) | AID 504847 | VDR-SRC2-3 peptide fluorescence polarization, 2 h | Potency, µM, without a hit: max response, negative = inhibition, hits mostly inhibitors | P11473; note: potency is the fitted concentration of half-maximal effect; % is set by controls: 0 for no effect and ±100 for the full control effect
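Two reagent solutions held at 4 deg C in the dark were dispensed, compounds pinned at 23 nl, and the mixture incubated 2 h at room temperature. Read-out: fluorescence polarization of VDR–SRC2-3 peptide binding.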
FBPA coupling cs = coupling enzyme interference in Giardia aldolase counter-screen | AID 2472 | actives 0.67% (n = 290,000) | activity change, negative = inhibition, % at 58.2 µM, hits read low | coupling enzyme system counterscreen, AmpLite Red fluorescence; in the data active = activity change below about -30%; note: % is set by controls: 0 for no effect and ±100 for the full control effect
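Coupling enzymes only (glyceraldehyde-3-phosphate) + compound, at 57.5 uM final, 10 min RT; add substrate/coupling/AmpLite Red mix, 20 min RT; fluorescence ex 525/em 598 nm. Actives flag coupling-system interference.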
* = called active by the depositor; ? = inconclusive; nt = not tested or not shown; [ ] = dose if it differs, or a comment. Unless noted, calls come from the whole dose curve; as a rule, active = well fitted curve in the direction sought with a large enough effect; inconclusive = small, poorly fitted or top-dose-only effect, or another doubt; inactive = no such curve, though single readings can be large; an effect the other way counts as inactive or inconclusive.

SMILES	HttQ103 aggreg	HTT cytoprotect	GoLoco inh red	JMJD2E inh	VDR inh	FBPA coupling cs
CC(Oc1ccc(F)cc1)C(=O)Nc1cc(-c2ccc(F)c(F)c2)no1 (stereo unspecified)	nt	nt	nt	nt	9%	nt
N#Cc1cccc(N=c2ssnc2Cl)c1	-8%	8%[10 µM]	-23%	-22%	?	4
Cc1ccc(-c2csc(NC(=O)c3ccc(Br)cc3)c2C(=O)O)cc1	nt	nt	nt	nt	-8%	-30*
O=C(COC(=O)/C=C/c1ccc(F)cc1)Nc1ccc2[nH]c(=O)[nH]c2c1	nt	nt	nt	nt	-4%	nt
COc1ccc(CC2=C(O)c3ccccc3C(=O)C2=O)cc1	nt	nt	nt	nt	?	-2
CCC(C)c1cc([N+](=O)[O-])cc([N+](=O)[O-])c1OC(C)=O (stereo unspecified)	nt	nt	nt	nt	-6%	1
COc1ccccc1N1CCN(c2ncnc3c2cnn3-c2cccc(Cl)c2)CC1	nt	nt	nt	nt	10%	nt
Nc1ncnc(Sc2ncccn2)c1[N+](=O)[O-]	5µM*	21%[10 µM]	19%	?	10%	-3
COc1ccc(C2c3cccn3CCN2S(=O)(=O)c2ccc([N+](=O)[O-])cc2)cc1 (stereo unspecified)	nt	nt	nt	nt	13%	nt
CCOC(=O)c1ccc(S(=O)(=O)Nc2nc3cc(S(=O)(=O)NC4=NCCCCC4)ccc3s2)cc1	-19%	18µM*	12%	-23%	?	15
O=C1CCCc2c1cc(C(=O)O)c(=O)n2-c1ccccc1	17%[9.22 µM]	8%[10 µM]	-4%	6%	-4%	2
CCC(=O)Nc1ccc(C=C(C(C)=O)C(C)=O)cc1	10%[9.22 µM]	18%[10 µM]	-7%	?	79µM*	-1
CC[C@@]1(c2cccc(C)c2)C(=O)N(C(=O)OC)N1C(=O)OC	nt	nt	nt	nt	?	-1
Cc1ccc(S(=O)(=O)/N=C2/NC(=O)/C(=C\c3ccccc3)S2)cc1	nt	nt	nt	nt	79µM*	nt
COc1ccc(C)cc1NC(=O)c1ccc(=O)n(Cc2ccccc2)c1	nt	nt	nt	nt	11%	nt
O=C(C=Cc1cccc(O)c1)c1ccccc1O	nt	nt	nt	nt	40µM*	nt
Brc1ccc(C2C3=C(Nc4ncnn42)c2ccccc2OC3c2ccncc2)cc1 (stereo unspecified)	10µM*	-61%	-2%	-20%	10%	-14
Cc1ccc(-c2nnc3ccc(SCC(=O)OCc4ccccc4)nn23)cc1	nt	nt	nt	nt	-2%	nt
Cc1ccccc1NC(=O)CCn1cnc2onc(-c3ccc(F)cc3)c2c1=O	nt	nt	nt	nt	0%	nt
O=C(Nc1ccc(Oc2ccc(NC(=O)Nc3ccccc3Cl)cc2)cc1)Nc1ccccc1Cl	-12%[9.22 µM]	-1%[10 µM]	28%	-24%	-2%	-3
Cc1cc(C(=O)COC(=O)c2ccccc2Br)c(C)n1CC1CCCO1 (stereo unspecified)	41%[9.22 µM]	-27%[10 µM]	5%	18%	23%	-6
C#CCOCCOCCOCCNc1nc(N2CCN(C(=O)[C@H](CCCCN)n3cc([C@@H](N)C(C)CC)nn3)CC2)nc(N2CCN(C(=O)[C@H](CCCCN)n3cc([C@@H](N)CO)nn3)CC2)n1 (stereo partly specified)	3%[9.22 µM]	40%[10 µM]	4%	20µM*	nt	5
[O-][n+]1onc2c1CCC(=N/O)/C2=N\Nc1ccccc1	4%[9.22 µM]	3%[10 µM]	14µM*	14%	nt	-27
O=C(c1cccc(F)c1)N1CCC[C@@]2(CCN(c3ccccc3)C2)C1	nt	-9%	-7%	nt	45µM*	-4
CCOc1cc2c(C#N)c(N3CCCCC3)nc(N)c2c(N)n1	-32%	-6%	39%	?	-19%	-48*
COC(=O)c1ccc(C(NC(=O)OCc2ccccc2)/C(I)=C/[C@@H](C)C(=O)Nc2ccccc2)cc1 (stereo partly specified)	nt	-3%	4%	-3%	nt	-1
CCCOc1ccc(C(=O)CCN2CCN(C(=O)OCC)CC2)cc1	-13%	3%	4%	2%	45µM*	-1
